The results in this text go back to PubChem BioAssay (NCATS).

The nature of test [1]: Cell Viability - LYMP2-023 (AID 975). Note: nearly all actives have a fitted effect of over 55% in size. In outline: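 Human lymphoblastoid cells (2500/well) were preincubated 5 hr at 37 C, then exposed to compounds for 24 hr at 37 C in complete medium. Cellular ATP was read by CellTiter-Glo luminescence, and AC50 came from Hill-equation fits.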
Test [2] in a line: Cell Viability - LYMP2-025 (AID 976). In outline:
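Human lymphoblastoid LYMP2-025 cells (2500/well) were pre-incubated 5 hr at 37 C, then treated with compounds for 24 hr at 37 C in complete medium. Viability was read as intracellular ATP by CellTiter-Glo luminescence; AC50 from Hill fits.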

Test [3] is described as follows: Cell Viability - LYMP2-002 (AID 977). Summed up:
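Luminescent ATP readout (CellTiter-Glo, 30 min room temperature) after 24 h compound exposure at 37 C of a human lymphoblastoid line, 2500 cells/well. AC50 values derived by standard Hill fitting of qHTS concentration-response data.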

Test [4] is described as follows: Cell Viability - LYMP2-006 (AID 978). Note: nearly all actives have a fitted effect of over 60% in size. In outline: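 Human lymphoblastoid cells, 2500 per well, were preincubated 5 hr at 37 C, then exposed to compounds for 24 hr at 37 C in complete medium. Viability was read as intracellular ATP by CellTiter-Glo luminescence; AC50 from Hill-equation fits of qHTS concentration-response data.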
A short description of test [5]: Cell Viability - LYMP2-007 (AID 979).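 Note: cells exposed to compound for 24 h before reading; nearly all actives have a fitted effect of over 60% in size.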 Summed up: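 Human lymphoblastoid cells (2500/well) were plated in complete medium, incubated 5 hr at 37 C, then exposed to compounds for 24 hr at 37 C. Intracellular ATP was read by CellTiter-Glo luminescence after 30 min at room temperature; AC50 from Hill fits.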
The nature of test [6]: Cell Viability - LYMP2-008 (AID 980). Note: nearly all actives have a fitted effect of over 60% in size. In outline:
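Human lymphoblastoid cells (2500/well) were plated, held 5 hr at 37 C, then exposed to compounds for 24 hr at 37 C in complete medium. Intracellular ATP was read by CellTiter-Glo luminescence; AC50 from Hill-fitted concentration-response.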

Test [7] is described as follows: Cell Viability - LYMP2-010 (AID 981). Note: nearly all actives have a fitted effect of over 55% in size. In outline:
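Human lymphoblastoid LYMP2-010 cells (2500/well) were preincubated 5 hr at 37 C, then exposed to compounds for 24 hr at 37 C in complete medium. Intracellular ATP was measured by CellTiter-Glo luminescence after 30 min at room temperature; AC50 from Hill-fitted concentration-response.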

Test [8] in a line: Cell Viability - LYMP2-014 (AID 983). Note: nearly all actives have a fitted effect of over 50% in size. In outline: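 Human lymphoblastoid cells (2500/well) were pre-incubated 5 hr at 37 C, then exposed to compounds in complete medium for 24 hr at 37 C. Intracellular ATP was read by CellTiter-Glo luminescence after 30 min at room temperature; AC50 from Hill fits.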
A short description of test [9]: Cell Viability - LYMP2-016 (AID 984). Note: nearly all actives have a fitted effect of over 55% in size. Summed up: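 Human lymphoblastoid cells (LYMP2-016), 2500/well in complete medium, preincubated 5 hr at 37 C, then compound-treated 24 hr at 37 C. Intracellular ATP read by CellTiter-Glo luminescence after 30 min at room temperature; AC50 from Hill-equation concentration-response fits.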
A short description of test [10]: Cell Viability - LYMP2-018 (AID 985).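 Note: compound exposure lasted 24 hr at 37 °C; nearly all actives have a fitted effect of over 50% in size.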 Summed up: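 Human lymphoblastoid cells (2500/well) were pre-incubated 5 hr at 37 C, then exposed to compounds for 24 hr at 37 C in complete medium. Viability was read as intracellular ATP by CellTiter-Glo luminescence; AC50 values came from Hill-equation fits.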

Several values for one entry are separate records, joined by “and”; a condition that tells them apart may be missing. Equal values may be shown once. Inconclusive results are not listed. Activity calls are given as the source filed them. Calls come from the whole dose curve; as a rule, active = well fitted cell-killing curve with a large enough effect; inconclusive = small, poorly fitted or top-dose-only effect; inactive = flat fitted curve, though single readings scatter.
Potency is the fitted concentration of half-maximal effect.

With `CCCC(C)(COC(N)=O)COC(=O)NC(C)C` (centres undefined), the Potency entry in test [1], in test [2], in [3], in test [4], in test [5] and in test [6] was “inactive” throughout. Besides, the Potency result in test [7], in test [8], in test [9] and in test [10] was “inactive” in each case.
Consider `NCC(O)c1ccc(O)cc1` (centres undefined), for which the Potency entry in test [1], in test [2], in test [3], in test [4], in test [5] and in test [6] was “inactive” each time. Also, the Potency entry in test [7], in test [8], in test [9] and in [10] was “inactive” each time.
In the case of `CNCC(O)c1ccc(O)cc1` (centres undefined), the Potency entry in test [1], in [2], in [3], in test [4], in test [5] and in test [6] was “inactive” in each case. The Potency result in [7], in test [8], in [9] and in test [10] was “inactive” each time.
`C[C@]12C/C(=C/O)C(=O)C[C@@H]1CC[C@@H]1[C@@H]2CC[C@@]2(C)[C@H]1CC[C@]2(C)O`: the Potency result in [2] was “inactive”. Also, the Potency in [7] is 50.1 µM (active).
As for `CCOP(=S)(OCC)Oc1cc(C)nc(C(C)C)n1`, the Potency result in test [1], in test [2], in [3], in [4], in [5] and in test [6] was “inactive” each time. The Potency result in test [7], in test [8], in [9] and in [10] was “inactive” each time.
Take `N[C@@H](Cc1ccc(N(CCCl)CCCl)cc1)C(=O)O`: the Potency in test [1] was 39.8 µM (active); in test [3], 39.8 µM (active); in [4], 39.8 µM (active); in test [5], 25.1 µM (active); in test [6], 31.6 µM (active); in test [7], 31.6 µM (active). The figures for the Potency in test [8], in test [9] and in [10] were 31.6 µM (active), 25.1 µM (active) and 25.1 µM (active), respectively.
Regarding `OCCOc1ccccc1`, the Potency result in test [1], in test [2], in test [3], in [4], in test [5] and in test [6] was “inactive” each time. Moreover, the Potency result in test [7], in [8], in test [9] and in [10] was “inactive” each time.
In the case of `Oc1cccc2cccnc12`, the Potency in test [1] was 25.1 µM (active); in test [3], 25.1 µM (active) and 15.8 µM (active); in [4] it was 25.1 µM (active) and 15.8 µM (active); in [5] it was 15.8 µM (active); in test [6] it was 15.8 µM (active) and 12.6 µM (active); in [7], 12.6 µM (active) and 10 µM (active). Besides, the Potency in test [8] is 15.8 µM (active) and 12.6 µM (active); in test [9], 15.8 µM (active); in test [10], 12.6 µM (active) and 10 µM (active).
As for `Clc1ccc(COC(Cn2ccnc2)c2ccc(Cl)cc2Cl)cc1` (centres undefined), the Potency in [5], in test [6] and in [10] was 50.1 µM (active) each time.
Turning to `Oc1ccc(Cl)cc1Cc1ccccc1`, the Potency entry in [1], in [2], in test [3], in test [4], in [5] and in test [6] was “inactive” throughout. The Potency result in test [7], in [8], in test [9] and in test [10] was “inactive” throughout.
`CC(=O)Oc1ccccc1C(=O)Nc1ncc([N+](=O)[O-])s1`: the Potency in test [2] is 31.6 µM (active); in [3], 31.6 µM (active); in test [6], 31.6 µM (active); in test [7], 39.8 µM (active); in test [9] it was 39.8 µM (active); in [10], 39.8 µM (active).
For `Oc1ccccc1-c1ccccc1`, the Potency entry in test [1], in test [2], in test [3], in test [4], in test [5] and in test [6] was “inactive” in each case. The Potency result in [7], in [8], in [9] and in [10] was “inactive” throughout.
As for `CC(COc1ccccc1)N(CCCl)Cc1ccccc1` (centres undefined), the Potency in test [1] was 50.1 µM (active); in test [3] it was 50.1 µM (active); in test [4], 50.1 µM (active); in [5], 39.8 µM (active); in test [6], 39.8 µM (active).
For `c1ccc2c(c1)Nc1ccccc1S2`, the Potency entry in test [1], in [2], in test [3], in [4], in test [5] and in [6] was “inactive” in each case. The Potency entry in [7], in test [8], in test [9] and in test [10] was “inactive” throughout.
